Screens from PubChem BioAssay.
IL-1B inflam inh = blocks inflammasome-driven IL-1 beta release; AID 743279; THP-1 LPS/ATP IL-1B secretion, AlphaLISA, 16 h; active compounds read low; 4.7% of 360,000 active; activity change, % at 57.5 µM; in the data active = activity change below about -50%; inconclusive = mostly about -30% to -49%
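THP-1 cells pretreated 1 hr with compounds (up to 57.5 uM final), then stimulated with LPS (250 ng/mL final) plus ATP (1.25 mM final); secreted IL-1B measured by AlphaLISA after 16 hr, decreased signal indicating inhibition.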
KB-3-1 tox = KB-3-1 parental cell cytotoxicity | KB-3-1 viability, CellTiter-Glo ATP luminescence, 72 h | Potency, µM (highest dose often 46.1 µM), hits mostly cytotoxic | 1.4% of 400,000 active | AID 1347075; note: potency is the fitted concentration of half-maximal effect; nearly all actives have a fitted effect of over 60% in size
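Parental KB-3-1 viability, qHTS format: 72 h compound exposure, 37 °C; CellTiter-Glo; media-only wells and DMSO plates as controls; concentration-effect fits on corrected data.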
HT1080NT lethal = kills 2HG-producing HT-1080-NT fibrosarcoma cells | HT-1080-NT fibrosarcoma viability, CellTiter-Glo ATP luminescence, 48 h | Potency, µM (series often up to 46.1 µM), for inactives: at the highest dose activity, negative = less viability, most hits filed as cytotoxic | 1.6% of 360,000 active | AID 686970;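 note: NT is the 2HG producing partner of a matched IDH1 knockdown line; potency is the fitted concentration of half-maximal effect; 0% = DMSO-treated cells and -100% = media-only wells without cells; nearly all actives have a fitted effect of over 55% in size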
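Toxicity toward the 2HG-producing NT line was scored as %Activity, normalised to DMSO and no-cell wells, from CellTiter-Glo luminescence after 48 hours' treatment.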
KB-V1 MDR tox = kills drug-selected multidrug resistant KB-V1 cells | KB-V1 MDR cells viability, CellTiter-Glo, 72 h | Potency, µM (top dose mostly 46.1 µM), hits mostly cytotoxic | 3.4% of 400,000 active; note: potency is the fitted concentration of half-maximal effect; nearly all actives have a fitted effect of over 60% in size
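KB-V1, DMEM (no phenol red) + 10% FBS; cpd pin-transferred, titration series; 72 h, 37 degrees C; CellTiter-Glo, luminescence. Data normalized, curve-fit.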
HT1080 IDH1KD tx = kills HT-1080 cells with IDH1 knockdown. HT-1080 IDH1 knockdown viability, ATP luminescence, 48 h. Potency, µM (top dose mostly 46.1 µM), for the others: at the top dose activity, negative = toxicity, actives largely listed as cytotoxic. 2% of 360,000 active. AID 686971;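 note: potency is the fitted concentration of half-maximal effect; 0% = DMSO wells and -100% = cell-free medium wells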
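Viability of IDH1-knockdown HT-1080 fibrosarcoma cells was assessed by CellTiter-Glo after 48 h at 37 °C with titrated compound; concentration-effect curves were classified by fit quality and response size.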
Numbers without * were called inactive; i = inactive; ? = inconclusive; . = no result given; [ ] = remark or other dose. This is a sample that favours compounds with a hit; in the whole collection about 8.8% have one here. Unless noted, calls come from the whole dose curve; as a rule, active = well fitted curve in the direction sought with a large enough effect; inconclusive = small, poorly fitted or top-dose-only effect, or another doubt; inactive = no such curve, though single readings can be large; an effect the other way counts as inactive or inconclusive. Unless noted, % is set by controls: 0 for no effect and ±100 for the full control effect.

SMILES | IL-1B inflam inh | KB-3-1 tox | HT1080NT lethal | KB-V1 MDR tox | HT1080 IDH1KD tx
CCCOc1ccc(C(=O)C(c2ccccc2)N2CCOCC2)cc1 (stereo not drawn) | -3 | i | -2% | i | -4%
O=C(Nc1cccc([N+](=O)[O-])c1)c1ccc2c(c1)OCCO2 | ? | ? | 5% | 21µM* | 1%
Cc1ccc(C(=O)OCn2ncc(Cl)c(Cl)c2=O)cc1 | -99* | 4.6µM* | 5.8µM* | ? | 5.2µM*
Cc1ccc(S(=O)(=O)N2CCCCC2CCNC(=O)C(=O)NCc2ccccc2)cc1 (stereo not drawn) | -1 | 3.7µM* | 7.3µM* | 4.1µM* | 6.5µM*
CCCCCC(=O)Nc1ccc(-c2csc(C)n2)cc1 | 8 | i | 20% | ? | 11%
c1ccc(C(c2nnnn2C2CCCC2)N2CCN(c3ccccc3)CC2)cc1 (stereo not drawn) | -50* | i | 0% | ? | -2%
CN(C)S(=O)(=O)c1ccc(S(=O)(=O)N2CCCC(C(=O)NC3CCCC3)C2)cc1 (stereo not drawn) | 1 | i | 16% | i | 26%
C=C[C@H]1CN2CCC1C[C@@H]2C(O)c1ccnc2ccc(OC)cc12 (stereo partly drawn) | . | i | . | i | .
c1ccc(-n2cc(CN3CCC(N4CCOCC4)CC3)c(-c3ccc4c(c3)OCO4)n2)cc1 | -66* | i | 0% | i | 9%
CC[C@]12c3[nH]c4ccc(Cl)cc4c3CCN1C(=O)[C@@H](CC(=O)NC/C=C(\C)CCC=C(C)C)C[C@@H]2C(=O)N1CCN(C(=O)C2CC2)CC1 | ? | ? | ? | ? | 21µM*
COc1ccc2c(c1)c1ncn(CCN3CCCC3)c(=O)c1n2C | -6 | i | 4% | 8.2µM* | -4%
O=C1CCC(c2ccccc2)=NN1 | 6 | i | 11% | i | 22%
COc1ccc(/C=N/NC(=O)c2cccc3ccccc23)c(OC)c1OC | 6 | ? | ? | ? | 16µM*
CCc1cc(=S)n2c([nH]c3ccccc32)c1C#N | 0 | ? | ? | 5.8µM* | ?
COc1ccc(-c2ccnc3nc(Sc4ncc(C(F)(F)F)cc4Cl)nn23)cc1 | -27 | i | ? | 15µM* | ?
Cc1ccc(-n2nnnc2Sc2nc([N+](=O)[O-])nn2C)c(C)c1 | ? | ? | -23% | i | -14%
O=C(Nc1nc(-c2ccccn2)cs1)C1CCCC1 | -71* | i | -6% | ? | -25%
CC1(C)Cc2nc3scc(NC(=O)c4ccccc4)c3cc2CO1 | 11 | i | 9% | i | 9%
Cc1nn(Cc2ccc(Cl)cc2)c(C)c1NC(=O)c1cc(-c2ccco2)on1 | 40 | i | -30% | i | ?
COc1cccc(-c2cccc3c2NC(=O)C3(C)Cc2cccc(F)c2)c1 (stereo not drawn) | 13 | ? | ? | ? | ?
CC(Sc1nnc2ccccn12)C(=O)Nc1ccc(Cl)cn1 (stereo not drawn) | 12 | i | -1% | i | 6%
COc1ccc(-c2nnc(NC(=O)c3ccc(S(=O)(=O)N4CCCc5ccccc54)cc3)o2)cc1 | 15 | ? | 11µM* | ? | 11µM*
CN(C)CC/C=C1\c2ccc(F)cc2Sc2cc(F)c(Cl)cc21 | -61* | i | ? | i | ?
CCn1c2c(c(=O)n3ncc(C(=O)Nc4ccc(F)c(Cl)c4)c13)CN(Cc1ccc(OC)cc1)CC2 | . | i | . | i | .
O=C(NC1C2CCCC1CN(C1CC1)C2)c1ccc(Cl)cc1 (stereo not drawn) | -19 | i | 15% | i | 11%
SMILES | IL-1B inflam inh | KB-3-1 tox | HT1080NT lethal | KB-V1 MDR tox | HT1080 IDH1KD tx
FC(F)(F)c1ccccc1/C=N/n1c(COc2ccccc2)n[nH]c1=S | -23 | i | 0% | i | -3%
Cc1ccccc1CSCCNC(=S)Nc1ccccc1 | -158* | ? | ? | ? | ?
COC(=O)C(Cc1c[nH]c2ccccc12)NC(C)=O (stereo not drawn) | 5 | i | 9% | ? | 6%
COc1ccc(C(=O)NC(=S)Nc2ccc(CN3CCCCC3)cc2)cc1Cl | -68* | i | ? | i | ?
COc1cc(-c2ccno2)ccc1S(=O)(=O)N1CCN(c2ccc(C(C)=O)cc2)CC1 | . | i | . | i | .
CC1CCCCN1C(=O)CSc1nc(C2CC2)nc2ccccc12 (stereo not drawn) | -77* | i | -28% | i | ?
Cn1c(N)c(C(=O)COC(=O)c2ccccc2C(=O)c2ccc(Cl)c([N+](=O)[O-])c2)c(=O)n(C)c1=O | -99* | ? | ? | i | ?
O[Si](CCCN1CCCCC1)(c1ccc(F)cc1)C1CCCCC1 (stereo not drawn) | ? | i | ? | ? | 21µM*
O=C(NCc1ccccc1)C1Nc2ccc(OC(F)(F)F)cc2C2C=CCC12 (stereo not drawn) | 13 | i | 4% | i | 7%
OCCC1CN(Cc2cc3c(cc2Cl)OCO3)CCN1Cc1ccccc1 (stereo not drawn) | -25 | i | -9% | i | -18%
CN1CCN(c2cccc(Nc3nn4c(=O)c5ccc(F)cc5nc4s3)c2)CC1 | . | i | . | i | .
CN(C)CCCN(C(=O)c1ccc(Br)s1)c1nc2cc3c(cc2s1)OCO3 | -101* | i | ? | ? | ?
Cc1ccc(C(=O)NC(=S)Nc2ccc(CN3CCCCC3)cc2)c(C)c1 | -53* | i | ? | i | ?
Cc1noc(C)c1CSc1nc2[nH]ncc2c(=O)n1-c1ccccc1 | 18 | ? | ? | ? | 0.52µM*
O=C1NCCNC1c1ccccc1 (stereo not drawn) | 26 | i | 8% | i | 7%
CN1CCc2c(sc3c2C(=O)NC(c2ccco2)N3)C1 (stereo not drawn) | -2 | i | 1% | i | -5%
